Inconclusive results are not listed. Calls of active or inactive are those of the source. Unless noted, calls follow the shape of the dose curve; as a rule, active = well fitted curve in the direction sought with a large enough effect; inconclusive = small, poorly fitted or top-dose-only effect, or another doubt; inactive = no such curve, though single readings can be large; an effect the other way counts as inactive or inconclusive.

Test [1] in a line: qHTS assay for measurement of the activity of small molecule inhibitors on Zika virus induced Caspase-3 activity in human iPSC derived neural progenitor cells (hNPCs) (AID 1224857). Also: nearly all actives have a fitted effect of over 65% in size. The gist of the method:
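Pretreat hNPCs with compound 1 h; infect ZIKV 2 FFU/cell; 6 h 37 C, 5% CO2; Caspase-Glo 3/7, 30 min RT; luminescence; normalize to no-virus and virus-only wells.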
(In general: Quantitative high-throughput screening tests each substance at several concentrations.)

Test [2] is described as follows: qHTS assay for measurement of the activity of small molecule inhibitors on Zika virus induced Caspase-3 activity in human astrocytoma cells (AID 1224859). The gist of the method: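 Human SNB-19 astrocytoma cells in RPMI 1640 with 10% FBS receive compound one hour ahead of Zika virus at 2 FFU/cell. After 6 h infection, caspase-3/7 activity is detected by Caspase-Glo luminescence.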

The nature of test [3]: qHTS assay to identify small molecule inhibitors of chordoma cells - UCH-1 (AID 1259355). Also: nearly all actives have a fitted effect of over 55% in size. The gist of the method:
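Screening used approved and investigational drugs in 15-point titration against 800 seeded cells per well. A fixed combination of auranofin with camptothecin, doxorubicin, rubitecan and topotecan followed compound addition, and growth was scored by CellTiter-Glo after 48hr.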

A short description of test [4]: qHTS assay to identify small molecule inhibitors of chordoma cells - UCH-2 (AID 1259356). Also: series mostly up to about 46 µM.
Test [5] is described as follows: P-glycoprotein substrates identified in KB-8-5-11 adenocarcinoma cell line, qHTS therapeutic library screen (AID 1346987). Also: series mostly up to about 44 µM; nearly all actives have a fitted effect of over 65% in size. The procedure, abridged: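 Compounds are pinned in dose-response onto KB-8-5-11 cells (500 cells/well, colchicine-free medium) and left 72 h at 37 degree C. CellTiter-Glo luminescence then yields AC50 values.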
A short description of test [6]: Natriuretic polypeptide receptor (hNpr1) antagonism - Pilot counterscreen GloSensor control cell line (AID 1347045; calls by dose curve; also: series mostly up to about 38 µM). The gist of the method:
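Control counterscreen: luciferase cGMP-biosensor HEK293 cells (no Npr1) received compound for 30 min at room temperature after GloSensor substrate loading. Luminescence was measured before and 20 min after soluble guanylyl cyclase activation by 50 uM nitroprusside.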

Test [7] deals with Atrial natriuretic peptide receptor 1 (Homo sapiens) (UniProt P16066). As to the kind of experiment: Natriuretic polypeptide receptor (hNpr1) antagonism - Pilot screen (AID 1347049; calls by dose curve;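 also: agonist-evoked cGMP luminescence read 20 min after hNppA addition; series mostly up to about 58 µM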). The procedure, abridged:
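cGMP-sensor HEK293/hNpr1 cells, 1500/well, plated overnight at 37C. 2% GloSensor reagent, 2 h RT. Compound (23 nL pin transfer) 30 min RT, baseline luminescence pre-read. 0.1 nM hNppA, 20 min RT, post-read.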

In test [8] the target is Atrial natriuretic peptide receptor 2 (Homo sapiens) (UniProt P20594). The test is described as follows: Natriuretic polypeptide receptor (hNpr2) antagonism - Pilot subtype selectivity assay (AID 1347050; calls by dose curve). The gist of the method: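 Luminescence from a genetically encoded cGMP luciferase biosensor in hNpr2-expressing HEK293 cells is read before and 20 min after adding 1 nM hNppC. Test compounds, in interplate 1:5 titrations, are added 30-50 min ahead of the agonist.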

A short description of test [9]: NS1 protein of Zika virus - qHTS assay to identify small molecule inhibitors in human HEK 293 cells (AID 1347053). Also: series mostly up to about 46 µM; nearly all actives have a fitted effect of over 55% in size. The procedure, abridged:
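In this cell-based screen, HEK 293 cultures received compound for one hour before Zika MR766 at MOI = 0.5. NS1 was quantified 24 hours later by TR-FRET, normalized to virus-free wells and infected wells.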

The target in test [10] is T1, Tyrosine-protein phosphatase non-receptor type substrate 1 (Homo sapiens) + Leukocyte surface antigen CD47 (Homo sapiens) (UniProt P78324+Q08722). The test is described as follows: CD47-SIRPalpha protein protein interaction - LANCE assay qHTS validation (AID 1347057; active = well fitted curve in the direction sought with a large enough effect in the signal ratio, with a control signal flat, not every such curve was filed as active; the % refers to the signal ratio; also: series mostly up to about 38 µM). The procedure, abridged:
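Inhibition of soluble CD47/SIRPalpha ectodomain association by titrated compounds, measured as 665/615 nm time-resolved FRET ratio after sequential 30 min room-temperature incubations.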

Test [11] concerns the target T1, Tyrosine-protein phosphatase non-receptor type substrate 1 (Homo sapiens) + Leukocyte surface antigen CD47 (Homo sapiens). The test is described as follows: CD47-SIRPalpha protein protein interaction - HTRF assay qHTS validation (AID 1347058; active = well fitted curve in the direction sought with a large enough effect in the signal ratio, not every such curve was filed as active; the % refers to the signal ratio; also: series mostly up to about 38 µM). The gist of the method:
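Soluble extracellular domains (6His-CD47, Avi-tag-biotinylated SIRPalpha) in PBS pH 7.4 with 0.05% IGEPAL CA-630. Compounds were preincubated 30 min at RT with CD47 and anti-His-Eu, then SIRPalpha and SAV-XL665 were added. TR-FRET 665/615 ratio.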
On the technique in general: Time-resolved FRET reads energy transfer from a long-lived donor to a nearby acceptor.

For test [12] the target is unchanged. The test is described as follows: CD47-SIRPalpha protein protein interaction - Alpha assay qHTS validation (AID 1347059).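 Also: bead proximity luminescence from CD47 binding SIRPalpha after compound preincubation with SIRPalpha.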 The gist of the method: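 SIRPalpha-biotin 25 nM + cpd, 30 min RT, dark; add CD47-His 12.5 nM, 30 min; add Ni-NTA/SAV beads 10 ug/mL, 30 min; AlphaScreen. Buffer PBS pH 7.4 + 0.05% IGEPAL CA-630. Non-biotinylated SIRPalpha as control inhibitor.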

A short description of test [13]: qHTS of pediatric cancer cell lines to identify multiple opportunities for drug repurposing: Primary screen for TC32 cells (AID 1347089). Also: nearly all actives have a fitted effect of over 60% in size. The gist of the method:
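Luminescent CellTiter-Glo read-out of metabolically active TC32 cells after 48 h compound exposure. Primary: MIPE 11-point, 0.78 nM–46 µM; NPC 8-point, 0.59 nM–46 µM. Confirmatory: 11-point dilutions.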

Test [14] has as its target Parathyroid hormone/parathyroid hormone-related peptide receptor (Homo sapiens) (UniProt Q03431). The test is described as follows: qHTS for PTHR1 Agonists: Optimization Screen against the NCGC LOPAC library (AID 1347079).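 Also: GloSensor cAMP luminescence in HEK-293 GP2 cells expressing human PTHR1 with IBMX.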 The gist of the method:
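HEK-293 GP2 cells, PTHR1 + GloSensor cAMP; 3000 cells/well, o/n. Luciferin + IBMX 0.5mM each (stock), 1 hr 37C. Cpd titration, 1 hr 37C. Lum after 15 min RT. Ctrl M-PTH(1-15) top 10uM.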

Test [15] in a line: qHTS of pediatric cancer cell lines to identify multiple opportunities for drug repurposing: Primary screen for DAOY cells (AID 1347090). Also: nearly all actives have a fitted effect of over 55% in size. Also: potency is read from the fitted curve at half-maximal effect. The gist of the method:
(§1)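 Viability measured as metabolically active cells via CellTiter-Glo luminescence following 48 hours of compound exposure, 11-point dilutions in confirmatory testing. 500-1,000 cells/well plated 5 hours before dosing; controls were DMSO and 2.3 µM bortezomib.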

Test [16] can be described thus: qHTS of pediatric cancer cell lines to identify multiple opportunities for drug repurposing: Primary screen for SJ-GBM2 cells (AID 1347091). Also: potency is read from the fitted curve at half-maximal effect. The procedure, abridged: as §1

T1 sequence (P78324 whole entry, looked up, the tested form may be a part): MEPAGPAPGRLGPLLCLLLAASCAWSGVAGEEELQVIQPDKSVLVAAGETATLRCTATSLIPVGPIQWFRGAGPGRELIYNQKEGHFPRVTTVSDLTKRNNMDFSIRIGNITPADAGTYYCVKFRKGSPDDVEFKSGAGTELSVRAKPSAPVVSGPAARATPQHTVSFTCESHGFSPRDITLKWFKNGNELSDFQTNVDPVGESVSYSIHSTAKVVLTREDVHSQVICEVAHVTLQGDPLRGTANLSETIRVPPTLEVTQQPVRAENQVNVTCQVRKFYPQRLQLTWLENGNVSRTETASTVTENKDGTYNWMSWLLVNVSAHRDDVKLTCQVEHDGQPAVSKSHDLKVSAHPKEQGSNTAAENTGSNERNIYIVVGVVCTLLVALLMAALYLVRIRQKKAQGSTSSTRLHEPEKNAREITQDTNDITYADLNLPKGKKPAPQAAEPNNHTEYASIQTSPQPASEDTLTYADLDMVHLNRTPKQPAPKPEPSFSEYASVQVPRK
T1 sequence (Q08722 whole entry, looked up, the tested form may be a part): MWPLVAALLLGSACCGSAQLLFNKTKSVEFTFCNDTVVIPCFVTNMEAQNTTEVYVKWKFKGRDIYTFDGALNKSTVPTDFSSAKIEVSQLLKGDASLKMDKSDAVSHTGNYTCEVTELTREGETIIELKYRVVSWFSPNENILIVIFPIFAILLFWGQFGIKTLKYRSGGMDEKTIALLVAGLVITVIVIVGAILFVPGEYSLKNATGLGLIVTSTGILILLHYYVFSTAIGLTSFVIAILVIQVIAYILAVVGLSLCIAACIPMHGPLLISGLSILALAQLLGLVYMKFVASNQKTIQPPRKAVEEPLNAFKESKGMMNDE
Chain of Parathyroid hormone/parathyroid hormone-related peptide receptor (Homo sapiens) (Q03431 whole entry, looked up): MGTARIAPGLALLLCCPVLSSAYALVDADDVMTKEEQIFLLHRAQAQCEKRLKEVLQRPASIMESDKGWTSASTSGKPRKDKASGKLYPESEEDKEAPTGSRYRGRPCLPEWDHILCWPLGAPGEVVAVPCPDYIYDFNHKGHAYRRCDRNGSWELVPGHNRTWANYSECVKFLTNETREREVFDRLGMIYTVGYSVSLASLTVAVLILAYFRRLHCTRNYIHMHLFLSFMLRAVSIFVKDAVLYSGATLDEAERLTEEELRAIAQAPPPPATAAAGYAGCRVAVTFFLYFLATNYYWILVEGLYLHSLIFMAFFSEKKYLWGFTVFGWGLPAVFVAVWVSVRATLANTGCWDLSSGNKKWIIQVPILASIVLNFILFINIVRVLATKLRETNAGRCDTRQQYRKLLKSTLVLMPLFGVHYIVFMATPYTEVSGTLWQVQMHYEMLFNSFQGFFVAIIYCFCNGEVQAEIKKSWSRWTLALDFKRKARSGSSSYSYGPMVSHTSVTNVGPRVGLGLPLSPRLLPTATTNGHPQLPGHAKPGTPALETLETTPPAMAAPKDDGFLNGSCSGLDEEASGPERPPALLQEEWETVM
Chain of Atrial natriuretic peptide receptor 1 (Homo sapiens) (P16066 whole entry, looked up): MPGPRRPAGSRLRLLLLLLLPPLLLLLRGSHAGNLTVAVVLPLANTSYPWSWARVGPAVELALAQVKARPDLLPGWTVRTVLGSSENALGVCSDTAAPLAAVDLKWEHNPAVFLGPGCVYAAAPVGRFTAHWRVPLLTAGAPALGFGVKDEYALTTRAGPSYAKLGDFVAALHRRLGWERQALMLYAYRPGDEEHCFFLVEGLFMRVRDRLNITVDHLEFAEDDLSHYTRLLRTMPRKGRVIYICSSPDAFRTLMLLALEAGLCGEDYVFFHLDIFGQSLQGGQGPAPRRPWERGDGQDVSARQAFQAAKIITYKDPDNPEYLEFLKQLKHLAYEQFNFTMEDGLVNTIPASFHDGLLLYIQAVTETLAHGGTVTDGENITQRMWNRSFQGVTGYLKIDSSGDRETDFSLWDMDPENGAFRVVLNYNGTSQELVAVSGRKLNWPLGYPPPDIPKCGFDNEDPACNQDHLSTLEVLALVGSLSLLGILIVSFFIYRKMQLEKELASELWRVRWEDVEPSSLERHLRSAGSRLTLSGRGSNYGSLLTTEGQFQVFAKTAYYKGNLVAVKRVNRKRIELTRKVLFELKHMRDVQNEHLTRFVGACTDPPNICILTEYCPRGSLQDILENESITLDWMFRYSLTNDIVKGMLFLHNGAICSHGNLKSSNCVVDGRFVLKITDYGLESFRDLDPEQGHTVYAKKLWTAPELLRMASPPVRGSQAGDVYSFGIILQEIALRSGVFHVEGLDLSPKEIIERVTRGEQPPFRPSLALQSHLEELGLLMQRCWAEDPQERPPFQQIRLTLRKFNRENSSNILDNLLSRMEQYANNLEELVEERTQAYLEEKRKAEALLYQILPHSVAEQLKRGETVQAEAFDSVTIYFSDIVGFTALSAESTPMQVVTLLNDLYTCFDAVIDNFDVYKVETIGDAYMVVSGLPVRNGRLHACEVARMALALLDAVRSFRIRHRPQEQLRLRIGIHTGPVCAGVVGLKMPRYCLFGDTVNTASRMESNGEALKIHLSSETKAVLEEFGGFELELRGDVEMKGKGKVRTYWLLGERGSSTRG
Chain of Atrial natriuretic peptide receptor 2 (Homo sapiens) (P20594 whole entry, looked up): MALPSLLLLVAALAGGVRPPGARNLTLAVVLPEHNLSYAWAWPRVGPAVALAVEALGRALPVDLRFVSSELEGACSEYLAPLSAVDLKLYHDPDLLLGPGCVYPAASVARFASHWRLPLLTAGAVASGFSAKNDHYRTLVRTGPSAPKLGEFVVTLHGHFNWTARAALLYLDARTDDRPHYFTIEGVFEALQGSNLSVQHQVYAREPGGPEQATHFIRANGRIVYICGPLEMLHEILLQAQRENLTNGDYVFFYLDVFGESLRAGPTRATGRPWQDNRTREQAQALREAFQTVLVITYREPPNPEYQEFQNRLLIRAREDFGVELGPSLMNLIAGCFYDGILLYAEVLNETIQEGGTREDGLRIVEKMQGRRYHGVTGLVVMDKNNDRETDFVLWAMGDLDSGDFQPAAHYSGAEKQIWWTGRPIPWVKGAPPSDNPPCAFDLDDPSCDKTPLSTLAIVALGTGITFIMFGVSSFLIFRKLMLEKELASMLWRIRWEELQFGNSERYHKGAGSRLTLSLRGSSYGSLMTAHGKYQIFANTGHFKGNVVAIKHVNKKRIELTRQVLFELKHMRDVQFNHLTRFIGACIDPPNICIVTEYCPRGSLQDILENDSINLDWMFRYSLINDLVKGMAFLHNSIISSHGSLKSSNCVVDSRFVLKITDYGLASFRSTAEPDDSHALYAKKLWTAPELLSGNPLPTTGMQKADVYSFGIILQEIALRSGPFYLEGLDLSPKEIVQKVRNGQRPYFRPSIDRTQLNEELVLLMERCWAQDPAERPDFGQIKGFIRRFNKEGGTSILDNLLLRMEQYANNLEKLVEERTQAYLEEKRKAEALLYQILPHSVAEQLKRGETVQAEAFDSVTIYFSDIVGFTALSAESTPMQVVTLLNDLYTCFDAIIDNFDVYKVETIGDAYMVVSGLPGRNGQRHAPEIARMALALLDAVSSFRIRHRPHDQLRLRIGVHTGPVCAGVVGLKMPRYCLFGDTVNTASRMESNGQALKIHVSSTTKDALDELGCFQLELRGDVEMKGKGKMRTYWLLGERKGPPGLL

On to `C(=C\c1ccccc1)/CN1CCN(C(c2ccccc2)c2ccccc2)CC1`, for which the outcome in test [1], in test [2], in test [9], in test [10] and in test [11] was inactive. Further, the Potency entry in [3], in test [4], in test [5], in test [6], in test [7] and in test [8] was “inactive” each time. Moreover, the Potency result in test [12] and in test [13] was “inactive” throughout.

Take `C[N+](C)(C)CCOC(=O)CCC(=O)OCC[N+](C)(C)C`: the outcome in [1], in [2], in test [9], in test [10], in test [11] and in [14] was inactive. The Potency entry in test [3], in test [4], in test [5], in test [6], in test [7] and in [8] was “inactive” throughout. Besides, the Potency entry in test [12], in test [13], in test [15] and in test [16] was “inactive” throughout.

Turning to `CC(C(=O)O)c1ccc(CC2CCCC2=O)cc1` (stereo unspecified), the outcome in [1], in [2], in test [9], in test [10] and in test [11] was inactive. Further, the Potency result in [3], in test [4], in [5], in test [6], in test [7] and in test [8] was “inactive” each time. Moreover, the Potency result in test [12], in test [13], in test [15] and in test [16] was “inactive” in each case.

As for `CN/C(=C\[N+](=O)[O-])NCCSCc1ccc(CN(C)C)o1`, the call in [1], in test [2], in test [9], in test [10] and in [11] was inactive. Moreover, the Potency entry in test [3], in test [4], in test [5], in [6], in test [7] and in test [8] was “inactive” each time. For the same compound, the Potency result in test [12], in test [15] and in [16] was “inactive” throughout.

In the case of `CCCCNc1ccc(C(=O)OCCN(C)C)cc1`, the compound was classed as inactive in test [1], in test [2], in [9], in test [10], in test [11] and in [14]. In addition, the Potency result in test [3], in test [4], in test [5], in test [6], in [7] and in [8] was “inactive” in each case. Further, the Potency result in test [12], in [13], in test [15] and in test [16] was “inactive” each time.

`COC(=O)[C@@H](N)Cc1ccc(O)c(O)c1`: the call in [1], in test [2], in test [9], in test [10] and in test [11] was inactive. Further, the Potency entry in test [3], in [4], in test [5], in [6], in test [7] and in [8] was “inactive” throughout. The Potency entry in test [12], in test [13], in test [15] and in test [16] was “inactive” throughout.

With `Nc1nc(N)c2nc(-c3ccccc3)c(N)nc2n1`, the outcome in test [1], in [2], in test [9] and in test [10] was inactive. Moreover, the Potency entry in [3], in test [4], in test [5], in test [6], in test [7] and in [8] was “inactive” each time. Further, the Potency entry in test [12] was “inactive”. Moreover, the values for the Potency in test [15] and in [16] were 26.6 µM (active) and 6.68 µM (active), respectively.

For the compound `O=C(O)CP(=O)(O)O`, the compound was classed as inactive in test [1], in test [2], in test [9], in [10], in [11] and in [14]. The Potency entry in test [3], in [4], in test [5], in test [6], in test [7] and in test [8] was “inactive” in each case. Moreover, the Potency result in [12], in test [13], in test [15] and in [16] was “inactive” each time.

On to `CC(C)(C)NCC(O)c1cc(O)cc(O)c1` (stereo unspecified), for which the call in test [1], in test [2], in [9] and in [10] was inactive. Besides, the Potency result in test [3], in test [4], in test [5], in test [6], in test [7] and in test [8] was “inactive” throughout. The Potency result in test [12], in [15] and in test [16] was “inactive” throughout.

For the origin of these results see PubChem BioAssay (NCATS).
